Screens: PubChem BioAssay, several laboratories
SMARCA2 act: SMARCA2 (BRM) function activators, primary screen, cell-based, luminescence, high throughput; hit rate 1% among 370,000; AID 652017, 2013; MG213 cells, MMTV-luciferase reporter, dexamethasone, overnight; activation, % at 9.1 µM; in the data active means activation above about 7.8%
Wnt bcat act: Wnt/beta-catenin pathway activators, primary screen, cell-based, plate reader, single point; AID 743398, 2014; activation, % at 9.35 µM; Wnt/beta-catenin reporter cell assay, activator; hit rate 1.2% among 300,000; in the data active means activation above about 30%, passing the limit was not always enough
AF4-AF9 inh: inhibitors of AF4 peptide binding to AF9, primary screen, biochemical, AlphaScreen, biotin-AF4 peptide, FLAG-AF9, single point. inhibition, % at 10 µM. Protein AF-9 (Homo sapiens), P42568. AID 651704, 2012. hit rate 0.47% among 350,000;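 active means every replicate reaching a set inhibition limit, whatever the replicate mean, cut at about 25% in these data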
Target sequence (P42568 whole entry, looked up): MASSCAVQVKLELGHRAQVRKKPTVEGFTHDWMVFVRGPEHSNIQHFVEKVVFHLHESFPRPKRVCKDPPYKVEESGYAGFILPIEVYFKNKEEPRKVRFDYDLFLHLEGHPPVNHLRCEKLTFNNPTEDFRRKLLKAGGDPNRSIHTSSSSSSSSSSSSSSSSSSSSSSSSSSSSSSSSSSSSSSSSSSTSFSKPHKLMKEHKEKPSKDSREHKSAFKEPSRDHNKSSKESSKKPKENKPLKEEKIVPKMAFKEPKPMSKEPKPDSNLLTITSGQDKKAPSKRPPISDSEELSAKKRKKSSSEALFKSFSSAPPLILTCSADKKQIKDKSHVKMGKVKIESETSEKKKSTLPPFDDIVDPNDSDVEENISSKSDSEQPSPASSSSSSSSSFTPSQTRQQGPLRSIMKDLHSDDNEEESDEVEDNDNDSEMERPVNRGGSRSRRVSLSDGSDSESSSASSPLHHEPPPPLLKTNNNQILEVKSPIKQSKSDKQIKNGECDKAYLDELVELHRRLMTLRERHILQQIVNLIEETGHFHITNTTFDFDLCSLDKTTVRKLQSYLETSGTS
esBAF inh: Bmi1 luciferase reporter increase in mESCs, primary screen, esBAF inhibitor project, mouse ES cells, Bmi1 luciferase knock-in, single point. reporter increase, % at 12.5 µM. 24 h; 100% = twice the neutral-well signal. hit rate 2% among 350,000; in the data active means activation above about 40%;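 further: a rise in the Bmi1 reporter signal indicates esBAF inhibition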
FGF22 binding: binders of human FGF22 protein, primary screen, FGF22 synaptogenesis inhibitor project, biophysical, thermal shift, single point; Fibroblast growth factor 22 (Homo sapiens), Q9HCT0; recombinant FGF22 thermal shift, SYPRO orange fluorescence; percent of sucrose octasulfate shift, DMSO zero; activity (Tm shift, normalised), % at 9.99 µM; hit rate 1.5% among 340,000;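 active means mean Tm shift, scaled 0 neutral to 100 positive control, at about 1.3% or above, every replicate too, limit read from the data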
Target sequence (Q9HCT0 whole entry, looked up): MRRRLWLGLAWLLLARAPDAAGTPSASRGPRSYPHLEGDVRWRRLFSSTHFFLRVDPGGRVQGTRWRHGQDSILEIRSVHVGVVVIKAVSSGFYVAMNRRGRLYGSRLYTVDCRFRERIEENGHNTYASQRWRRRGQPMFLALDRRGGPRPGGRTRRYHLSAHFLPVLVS
MITF act: activators of MITF-driven TRPM1 promoter reporter, primary screen, cell-based, SK-MEL-5, luciferase, single point | SK-MEL-5 TRPM1-promoter luciferase, 24 h; % of positive control, neutral wells = 0 | hit rate 0.75% among 300,000 | activation, % at 12.5 µM;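 active means mean activation of at least 80% with every replicate also reaching 80%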
Large screens that a line does not name were inactive. This is a sample that favours compounds with a hit; in the whole collection about 4.3% have one here.

O=C(N[C@H]1CC[C@@H](CC(=O)N2CCC(Cc3ccccc3)CC2)O[C@@H]1CO)c1cnccn1	none (no result: SMARCA2 act, Wnt bcat act, MITF act)
COc1cc(OC)cc(C(=O)N2CCCc3ccccc32)c1	none
N#Cc1nc(COc2ccccc2Cl)oc1N1CCCC1	AF4-AF9 inh 26 (no result: esBAF inh)
CC(C)c1ccc(N=C2N=C(N)c3ccccc32)cc1	Wnt bcat act 48.7 (no result: esBAF inh)
Cc1ccc(C)c(NC(=O)c2ccccn2)c1	none
Nc1nc(N)nc(-c2cccc(Br)c2)n1	Wnt bcat act 36
COc1cc(/C=N/Nc2nc3ccccc3o2)cc(OC)c1O	none (no result: Wnt bcat act, AF4-AF9 inh, FGF22 binding, MITF act)
CC=Cc1ccc2n(c1=O)C[C@H]1[C@H](CO)[C@@H](C(=O)Nc3ccc(-c4ccccc4)cc3)N(C(=O)CC)[C@@H]21 (mixture of isomers)	none (no result: SMARCA2 act, Wnt bcat act, MITF act)
NNC(=O)c1ccc(COc2ccc3c(c2)CCC3)o1	none (no result: Wnt bcat act, AF4-AF9 inh, esBAF inh, FGF22 binding)
NC(=O)N/N=C(/CCCCCC/C(=N\NC(N)=O)c1ccccc1)c1ccccc1	Wnt bcat act 37 (no result: esBAF inh, MITF act)
COc1ccc(NC(=O)Nc2ccc3c(c2)CC(=O)N([C@@H](C)CO)C[C@H](C)[C@H](CN(C)Cc2ccc(C(=O)O)cc2)O3)cc1	none (no result: SMARCA2 act, Wnt bcat act, MITF act)
C[C@@H]1CN([C@@H](C)CO)C(=O)Cc2cc(NC(=O)Nc3ccc(C(F)(F)F)cc3)ccc2O[C@@H]1CN(C)C(=O)Nc1ccccc1	none (no result: SMARCA2 act, Wnt bcat act, MITF act)
CC(C)CC#Cc1cnc2c(c1)C(=O)N([C@@H](C)CO)C[C@@H](C)[C@@H](CN(C)Cc1ccccc1)O2	none (no result: SMARCA2 act, Wnt bcat act, MITF act)
O=C(Cn1nnc(-c2cccs2)n1)NCc1cccs1	FGF22 binding 43.2 (no result: esBAF inh)
CCc1cc(CNC(=O)c2cc(COc3ccc(C)nc3)on2)on1	esBAF inh 60.3
C/C(=N\NC(=O)c1ccc2c(c1)OCCO2)c1ccccc1	Wnt bcat act 47 (no result: MITF act)
CO[C@@H]1CN(C)C(=O)c2ccc(NC(=O)c3ccccc3F)cc2OC[C@@H](C)N(C(=O)c2ccccc2F)C[C@@H]1C	none (no result: SMARCA2 act, Wnt bcat act, MITF act)
O=C1CC(c2ccccc2)Oc2cc(O)cc(O)c21 (stereo unspecified)	esBAF inh 60 (no result: MITF act)
C=C(C)C(=O)N1CC2(CC(c3cccc(NC(=O)c4ccccc4)c3)=NO2)C[C@@H]1C(N)=O (stereo partly specified)	FGF22 binding 44
CC(=O)Nc1ccc(NC(=O)COc2ccc(Cl)cc2Cl)cc1	none (no result: MITF act)
O=C(O)c1ccc(N/N=C/c2cccc(C(F)(F)F)c2)cc1	esBAF inh 92, MITF act 110
CCC(=O)Nc1ccc2c(c1)C(=O)N(C)C[C@H](OC)[C@@H](C)CN(C(=O)CN(C)C)[C@@H](C)CO2	none (no result: SMARCA2 act, Wnt bcat act, esBAF inh, MITF act)
CNC(=O)/C(C#N)=C/c1ccc(-c2nc3ccccc3s2)o1	Wnt bcat act 43 (no result: esBAF inh, MITF act)
O=C(CSc1nnc(-c2ccccn2)n1-c1ccc(Cl)cc1)Nc1ccc2c(c1)OCCO2	none (no result: Wnt bcat act, AF4-AF9 inh, esBAF inh, FGF22 binding, MITF act)
O=C(O)C[C@@H]1CC[C@@H]2[C@H](COC[C@H](O)CN2S(=O)(=O)c2ccc(F)cc2)O1	none (no result: SMARCA2 act, Wnt bcat act, MITF act)
C[C@@H]1CN([C@H](C)CO)C(=O)c2cc(NC(=O)c3ccccc3)ccc2O[C@@H](C)CCCCO[C@@H]1CN(C)S(=O)(=O)c1cn(C)cn1	none (no result: SMARCA2 act, Wnt bcat act, MITF act)
O=c1c2c(nc3cc(-c4ccc(Br)cc4)[nH]n13)CCCC2	MITF act 109
O=C(c1ccccc1)c1cc[n+]([O-])cc1	none (no result: AF4-AF9 inh, FGF22 binding, MITF act)
O=C(NC[C@H]1N[C@H](CO)[C@@H]1c1ccc(-c2ccccc2F)cc1)c1ccccc1	none (no result: SMARCA2 act, Wnt bcat act, MITF act)
CC(=O)NC1=NN(C(C)=O)C(C)(CC(=O)OC(C)(C)C)S1 (stereo unspecified)	FGF22 binding 43 (no result: esBAF inh)
O=C(Oc1c(Br)cc([N+](=O)[O-])cc1Br)c1cccnc1	FGF22 binding 43.6 (no result: esBAF inh)
CN(C)c1cccc(C(=O)NCC(c2ccco2)N(C)C)c1 (stereo unspecified)	esBAF inh 40
O=C(N/N=C/c1ccc(Cl)cc1Cl)c1cccc(F)c1	Wnt bcat act 38, esBAF inh 63, MITF act 138 (no result: AF4-AF9 inh, FGF22 binding)
Cn1c(N)c(C(=O)N/N=C/c2ccccc2)sc1=S	none (no result: esBAF inh, MITF act)
Cc1ccccc1NC(=O)C1CCCN1S(=O)(=O)c1ccccc1C(F)(F)F (stereo unspecified)	Wnt bcat act 50
COc1ccccc1-c1cnc2c(c1)C(=O)N([C@@H](C)CO)C[C@@H](C)[C@@H](CN(C)C(=O)CC1CC1)O2	none (no result: SMARCA2 act, Wnt bcat act, MITF act)
CCCCNC(=O)COC(=O)c1ccc(C)c(NC(=O)c2ccco2)c1	none (no result: esBAF inh)
Nc1ccc2oc(-c3ccccc3Cl)cc(=O)c2c1O	esBAF inh 60
N/C(=N\OC(=O)CC1CCCCC1)c1ccncc1	none (no result: AF4-AF9 inh, esBAF inh, FGF22 binding)
Cc1ccc(CSc2nc3ccncc3[nH]2)cc1	none
COc1ccccc1N1CCN(/N=C/c2ccc(Cl)c([N+](=O)[O-])c2)CC1	esBAF inh 43.8
N#CCc1ccc(NC(=O)c2ccc(CN3CCc4ccccc4C3)cc2)cc1	none
NC(=O)N/N=C/c1ccccc1OC(=O)c1ccccc1Br	FGF22 binding 43 (no result: esBAF inh)
COc1ccc(Nc2cnn(-c3nc4ccccc4s3)c(=O)c2Cl)cc1	SMARCA2 act 12 (no result: esBAF inh)
CO[C@H]1CN(C)C(=O)c2cc(NC(=O)C3CCC3)ccc2OC[C@@H](C)N(C)C[C@@H]1C	none (no result: SMARCA2 act, Wnt bcat act, MITF act)
CCCc1cc(C(=O)Nc2cccc(Cl)c2C)no1	esBAF inh 58
Clc1ccccc1CNCc1ccncc1	FGF22 binding 43
Oc1ccc(-c2nc3ccccc3s2)cc1	Wnt bcat act 47
O=C(O)c1ccc(N/N=C/c2cccc(F)c2)cc1	none (no result: Wnt bcat act, AF4-AF9 inh, esBAF inh, FGF22 binding)
Nc1ccccc1-c1nc2ccccc2s1	Wnt bcat act 46, esBAF inh inconclusive
O=C(O)C[C@H]1C[C@H]2c3cc(NS(=O)(=O)c4ccccc4)ccc3O[C@H]2[C@@H](CO)O1	none (no result: SMARCA2 act, Wnt bcat act, esBAF inh, FGF22 binding, MITF act)
Nc1ccc(O)c(-c2nc3ccccc3s2)c1	none (no result: AF4-AF9 inh, FGF22 binding)
CCOC(=O)N1CCN(C(=O)c2cccc(S(=O)(=O)Nc3ccc(F)cc3)c2)CC1	Wnt bcat act 39 (no result: esBAF inh)
COc1ccc(NC(=O)n2ncc3c(C)cccc32)cc1OC	esBAF inh 53, MITF act 106
COC(=O)[C@]12C[C@H](CC(=O)NCC34CC5CC(CC(C5)C3)C4)C(=O)N(Cc3ccc4c(c3)OCO4)C1=C[C@H](COCc1ccccc1)O[C@@H]2C	none (no result: esBAF inh, MITF act)
O=C(Nc1ccccc1)C1C2CCCCC21 (stereo unspecified)	none (no result: MITF act)
Cc1cccc(N/C=C/C(=O)c2ccc(Cl)cc2)c1	Wnt bcat act 49.1
Cc1ccc2cc(NC(=O)c3ccccc3C)ccc2n1	esBAF inh inconclusive, MITF act 100
